# In the library only some 11% were active in any assay of this set; here they are far more common.
# PNC inhibitor: perinucleolar compartment assembly inhibition. activity change (PNC), negative = inhibition, % at 10 µM. PC3M PTB-GFP, PNC prevalence imaging, 16 h; hits give low values. 140,000 tested, 3.1% active;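 active = readout at or below -70, meaning at least 70% loss of cells showing the perinucleolar compartment, a nuclear body marking cancer cells; inconclusive = readout between -30 and a set limit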
#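 PC3M cells stably expressing PTB-GFP, 750–1000 cells/well, treated 16 h at 37 °C with compound (23 nl of library stock), in duplicate. After paraformaldehyde fixation and Hoechst stain, imaged at 20x; PNC prevalence scored by image analysis.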
# IMPase Li cell: membrane-permeable IMPase blocker, potentiated with lithium; Potency, µM (doses to about 59.4 µM), actives largely listed as inhibitors; 210,000 tested, 0.35% active; CHO-M1 cells, IP1 TR-FRET (IP-One), carbachol + lithium; AID 1457; active = well fitted inhibition curve with a large enough effect; inconclusive = small, poorly fitted or top-dose-only effect; inactive = no such curve, though single readings can be large or run the other way;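 note: IP1 builds up when IMPase is blocked and the TR-FRET signal falls; nearly all actives have a fitted effect of over 50% in size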
#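 CHO cells stably expressing M1 receptor (2000/well, cultured 16–30 h) treated 30 min at 37C with compound plus low lithium. Cytosolic IP1 by TR-FRET (665/620 ratio and 620 channel) after 10 min lysis; AC50 by Hill fit.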
# HPGD inh: blocks human HPGD enzyme activity; P15428; purified HPGD, NADH fluorescence kinetic, PGE2 substrate; Potency, µM, actives largely listed as inhibitors; 150,000 tested, 4.3% active; AID 894
# Target sequence (P15428 whole entry, looked up): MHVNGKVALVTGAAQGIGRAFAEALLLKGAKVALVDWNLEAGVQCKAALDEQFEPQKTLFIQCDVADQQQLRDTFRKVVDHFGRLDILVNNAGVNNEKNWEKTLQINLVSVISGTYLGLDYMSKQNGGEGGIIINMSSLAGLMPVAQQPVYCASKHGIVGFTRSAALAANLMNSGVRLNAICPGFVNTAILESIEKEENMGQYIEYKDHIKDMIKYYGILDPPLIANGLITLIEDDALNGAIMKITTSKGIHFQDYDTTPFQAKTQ
#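 NADH formation kinetics: reaction with 30 uM PGE2 and 1 mM NAD+ (final), 20 nM enzyme, Tris-HCl pH 8 with Tween 20, after 15 min compound preincubation at room temperature. Fluorescence change, last versus first of five reads.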
# ALDH1A1 inh: ALDH1A1 (human) enzyme inhibition. P00352. Purified ALDH1A1, NADH fluorescence, propionaldehyde substrate. Potency, µM (top dose mostly 75.3 µM), hits mostly inhibitors. 220,000 tested, 7.3% active
# IMPase cell inh: cell-permeable inhibitors of inositol monophosphatase (IMPase). P97697. CHO-M1 cells, IP1 accumulation, HTRF TR-FRET ratio. inhibition (IP1 accumulation), % at 46.1 µM. 120,000 tested, under 10 active; active = well fitted curve in the direction sought with a large enough effect in the signal ratio, not every such curve was filed as active; inconclusive = small, poorly fitted or top-dose-only effect, or a change in a side signal; inactive = no such curve, though single readings can be large or run the other way; the % refers to the signal ratio;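 note: cells stimulated with carbachol in lithium chloride buffer; higher means more IMPase inhibition seen as more IP1 and lower FRET ratio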
# Target sequence (P97697 whole entry, looked up): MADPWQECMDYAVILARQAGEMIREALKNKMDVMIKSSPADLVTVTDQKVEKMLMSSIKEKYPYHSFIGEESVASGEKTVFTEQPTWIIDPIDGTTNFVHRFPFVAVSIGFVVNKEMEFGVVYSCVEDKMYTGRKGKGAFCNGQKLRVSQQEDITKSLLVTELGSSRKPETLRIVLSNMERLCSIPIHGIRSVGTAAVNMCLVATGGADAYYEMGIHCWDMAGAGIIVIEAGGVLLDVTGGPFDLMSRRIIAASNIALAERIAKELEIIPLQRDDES
#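 Cellular IMPase inhibition is scored as a rise in cytosolic IP1, detected by competitive TR-FRET between d2-labelled IP1 and a europium anti-IP1 antibody. M1-expressing CHO cells were stimulated with carbachol for 30 min at 37C, with lithium (50 mM LiCl) present in the buffer.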
# Hits are given with their value; n = inactive; u = inconclusive; x = no result given; ! = not active in a repeat; [ ] = dose if it differs, or a comment. Unless noted, calls come from the whole dose curve; as a rule, active = well fitted inhibition curve with a large enough effect (not every such curve was filed as active); inconclusive = small, poorly fitted or top-dose-only effect, or another doubt; inactive = no such curve, though single readings can be large or run the other way.
SMILES,PNC inhibitor,IMPase Li cell,HPGD inh,ALDH1A1 inh,IMPase cell inh
CN1CCC(O)(c2ccc(Cl)cc2)C(C(=O)c2ccc(Cl)cc2)C1 (configuration not stated),x,n,x,0.11µM,x
CCn1cc(C(=O)O)c(=O)c2cc3c(cc21)OCO3,u,7.9µM!,n,n,n
COc1cc(C2C(C#N)=C(N)Oc3cc(O)ccc32)cc(OC)c1OC (configuration not stated),-91,n,n,u,n
COC(=O)c1ccc(N2C(=O)CC(N3CCC(O)(c4ccc(Br)cc4)CC3)C2=O)cc1 (configuration not stated),n,n,n,3.2µM,n
CCCCC/C=C\C/C=C\CCCCCCCC(=O)NCCO,x,n,n,n,x
CCCCN1C(=O)/C(=C\c2ccco2)C(=O)N(CCc2ccccc2)C1=O,n,n,31.6µM,n,n
O=C(CN1CCCCC1)c1ccccc1F,x,n,x,n,x
CCCCN1C(=O)/C(=C/c2ccc(N(C)C)cc2)C(=O)N(Cc2ccco2)C1=O,n,n,25µM,0.71µM,n
C[N+](=O)[O-],x,n,n,n,x
O=Cc1cn(Cc2ccc(F)cc2)c2ccccc12,x,n,x,0.126µM,x
CCN(CC)CCNCC(=O)Nc1ccc(Cl)cc1C(=O)c1ccccc1,n,n,n,u,n
COc1ccc2ccc(O)c(CN3CC=C(c4ccccc4)CC3)c2c1,x,n,x,u,x
COC(=O)C1(C)C=C2C(=C(C)C(=O)C2C)CN1 (configuration not stated),x,n,n,u,x
CC1=NN(c2ccccc2)C(=O)/C1=C/c1c(O)[nH]c(=O)[nH]c1=O,x,n,x,u,x
CCOC(=O)[C@@H]1[C@@H]2c3ccccc3-c3ccccc3[C@H]2C[C@H]1O,x,n,n,n[13.5 µM],x
N[C@H](CCP(=O)(O)O)C(=O)O,x,n,n,n,n
Cn1cccc1/C=C1/C(=O)NC(=O)N(Cc2ccccc2)C1=O,n,n,n,u,x
O=C(O)Cn1cc(C(=O)c2ccccc2)c2ccccc21,n,n,n,n,n
Oc1ccc(CCNCc2cc3c(cc2Br)OCO3)cc1,x,n,n,n[13.5 µM],x
CN(C)c1ccc(N=O)cc1,x,n,n,0.4µM,x
O=C(OC1Cc2c(O)cc(O)cc2OC1c1cc(O)c(O)c(O)c1)c1cc(O)c(O)c(O)c1 (configuration not stated),x,n,14µM,u,x
O=C1/C(=C/c2cccnc2)SC(=NCc2ccccc2)N1Cc1ccccc1,x,n,x,0.56µM,x
CCOc1ccccc1OCCCCN1CCCC1,n,n,n,22µM,n
Cc1cc2c(C(C)C)c(O)c(O)c(C=O)c2c(O)c1-c1c(C)cc2c(C(C)C)c(O)c(O)c(C=O)c2c1O,u,n,8.9µM!,n,n
C[C@@H]1O[C@H](O[C@H]2C[C@@H](O)[C@@]3(CO)[C@H]4[C@@H](O)C[C@]5(C)[C@@H](C6=CC(=O)OC6)CC[C@]5(O)[C@H]4CC[C@]3(O)C2)[C@@H](O)[C@H](O)[C@@H]1O,x,x,n,n,x
SMILES,PNC inhibitor,IMPase Li cell,HPGD inh,ALDH1A1 inh,IMPase cell inh
N#C/C(N)=C(/N)C#N,x,n,n,n,x
Cc1c(O)c(O)cc2c1CC=C1[C@]3(C)CC[C@]4(C)CC[C@@](C)(C(=O)O)CC4[C@]3(C)CC[C@]12C (some centres not stated),x,n,18µM,n,x
CCN(CC)C(=O)c1ccc2c(c1)C1C(Cl)C(Sc3ccccc3[N+](=O)[O-])CC1C(C(=O)O)N2 (configuration not stated),x,x,x,25µM,x
Cc1cccc(N2C(=O)/C(=C/c3ccc(N4CCN(C)CC4)o3)C(=O)NC2=S)c1C,n,n,n,14µM,x
O=c1c(O)c(-c2ccc(O)c(O)c2)oc2cc(O)cc(O)c12,x,n,20µM!,12.6µM!,n
CN1C(=O)C(=Cc2ccc(N3CCCCCC3)o2)C(=O)N(C)C1=S,n,n,n,u,n
CC(C)CCNC(=O)c1cc(C(=O)c2cc(Br)ccc2O)cn(CCC(C)C)c1=O,x,n,x,n,x
CC(C)(C)C(=O)C1C(=O)c2ccccc2C1=O,x,n,n,16µM,x
O=c1cc(-c2ccc(O)c(O)c2)oc2cc(O)cc(O)c12,x,n,11.2µM!,20µM,n
CC(=O)O[C@@H]1C[C@@]2(C)C(c3ccoc3)C[C@H]3O[C@]32[C@]2(C)C(=O)C(O)=C3C(C)(C)C(=O)C=C[C@]3(C)C12 (some centres not stated),x,n,n,n,x
CCCCC/C=C\C/C=C\C/C=C\C/C=C\CCCC(=O)NC1CC1,x,n,u,u,x
CCCCN1C(=O)/C(=C/C=C/c2ccco2)C(=O)NC1=S,-87.7,n,10µM,15.8µM,n
NCCCP(=O)(O)CC1CCCCC1,x,n,n,n,n
C=C1CC2C(CC[C@]3(C)C(=O)CCC23)[C@]2(C)C=CC(=O)C=C12 (some centres not stated),x,n,n,28µM,x
O=C1NC(c2cccnc2)Nc2sc3c(c21)CCCC3 (configuration not stated),-100.0,n,n,u,n
C=CCN(c1ccc(C(=O)N(CC)CC)cc1)S(C)(=O)=O,n,n,n,n,n[1.84 µM]
C=CC(N)=O,x,n,n,n,x
COc1ccc(CCNCc2ccccc2F)cc1OC,u,n,n,n,n
CCN(CC)c1ccc(/C=C2/C(=O)NC(=O)N(CC3CCCO3)C2=O)cc1 (configuration not stated),n,n,35µM,0.63µM,n
CCOc1ccccc1N=C1SCCCN1C,n,n,n,n,n
CN(C)c1ccc(C=C2C(=O)NC(=S)NC2=O)cc1[N+](=O)[O-],x,n,x,11µM,x
COC[C@H]([C@@H](O)[C@@H](O)C(=O)NCC[C@@H](C)c1nc(/C=C/C[C@H]2OC3(C[C@H](O)[C@H]2C)OC([C@@H](C[C@@H](O)[C@@H](C)[C@@H](O)[C@@H](C)/C=C(C)/C(C)=C/C=C/C(C)=C\C#N)OC)[C@@H](OP(=O)(O)O)C3(C)C)co1)N(C)C (some centres not stated),x,n,x,n,x
CC1(C)CC(=O)C2=C(C1)OC(N)=C([N+](=O)[O-])C2c1ccc(C#N)s1 (configuration not stated),x,n,x,20µM,x
CC1=NN(c2ccccc2)C(=O)/C1=C/c1c(O)[nH]c(=S)[nH]c1=O,n,n,20µM,u,n
C=CC(=C)C,x,n,n,n,x
SMILES,PNC inhibitor,IMPase Li cell,HPGD inh,ALDH1A1 inh,IMPase cell inh
O=C(O)[C@@H]1Cc2[nH]cnc2C(c2cccnc2)N1 (some centres not stated),x,n,n,n,x
CN(C)CCCNCC(=O)Nc1ccc(Cl)cc1C(=O)c1ccccc1,x,n,x,2.8µM,x
c1ccc2c([C@@H]3CCN(CCN4CCOCC4)C3)c[nH]c2c1,x,n,n,n[13.5 µM],x
CCCC(C)C1C(C#N)=C(N)Oc2c1c(=O)oc1ccccc21 (configuration not stated),n,n,u,n,n
Cc1cc(C=C2C(=O)NC(=S)NC2=O)c(C)n1-c1ccc2c(c1)OCO2,u,n,8.9µM,2.8µM,n
O=C(O)C1Sc2[nH]c(=O)sc2C2c3cc(Cl)ccc3OC(=O)C12 (configuration not stated),n,n,u,13µM,n
C=CCn1c(O)c(C(CC)=NCCc2ccccc2)c(=O)[nH]c1=O,u,n,n,n,n

# Screening data (PubChem BioAssay)
